Anthrax LF inh2 = blocks Bacillus anthracis lethal factor protease; multiplex microsphere protease cleavage assay, LF; 0.12% of 360,000 active; P15917; inhibition, % at 10 µM; note: plate controls were buffer without enzyme for full effect and enzyme alone for no effect
Target sequence (P15917 whole entry, looked up): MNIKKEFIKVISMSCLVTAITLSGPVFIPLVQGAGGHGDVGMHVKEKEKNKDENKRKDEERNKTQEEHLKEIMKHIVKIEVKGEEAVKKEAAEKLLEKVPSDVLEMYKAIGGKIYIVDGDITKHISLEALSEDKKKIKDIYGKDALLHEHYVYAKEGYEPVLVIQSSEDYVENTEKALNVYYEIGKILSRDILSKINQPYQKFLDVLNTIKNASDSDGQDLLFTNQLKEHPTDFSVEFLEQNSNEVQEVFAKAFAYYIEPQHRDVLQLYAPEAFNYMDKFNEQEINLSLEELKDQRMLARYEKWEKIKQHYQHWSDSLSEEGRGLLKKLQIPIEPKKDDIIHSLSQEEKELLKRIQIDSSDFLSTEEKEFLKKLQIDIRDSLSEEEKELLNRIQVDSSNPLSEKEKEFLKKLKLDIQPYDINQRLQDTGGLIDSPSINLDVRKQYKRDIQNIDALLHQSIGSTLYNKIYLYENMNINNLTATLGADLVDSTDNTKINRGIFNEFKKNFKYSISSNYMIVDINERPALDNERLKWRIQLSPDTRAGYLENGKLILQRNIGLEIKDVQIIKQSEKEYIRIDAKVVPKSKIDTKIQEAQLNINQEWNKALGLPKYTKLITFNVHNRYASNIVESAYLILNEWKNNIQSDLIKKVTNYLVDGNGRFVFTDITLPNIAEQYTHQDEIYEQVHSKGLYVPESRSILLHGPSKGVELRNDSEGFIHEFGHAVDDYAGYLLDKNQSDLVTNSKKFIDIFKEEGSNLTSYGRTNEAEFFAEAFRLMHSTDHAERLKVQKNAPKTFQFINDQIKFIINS
BoNT-F LC inh = BoNT F light chain protease inhibition. Multiplex microsphere protease cleavage assay, flow cytometry. inhibition, % at 10 µM. 0.22% of 360,000 active; in the data active = inhibition above about 35%, passing the limit was not always enough; inconclusive = no clear call, values can overlap the other calls; note: plate controls were buffer without enzyme for full effect and enzyme alone for no effect
Bead autofluor = flagged as autofluorescent in microsphere protease counterscreen. AID 624483. fluorescence intensity (test concentration not listed). 3.1% of 360,000 active. compound autofluorescence counterscreen, microsphere flow cytometry; stronger effect = higher value; in the data active = fluorescence intensity above about 16000; inconclusive = no clear call, values can overlap the other calls
SSB-PriA inh = blocks PriA binding to SSB C-terminal tail; AlphaScreen SSBct-PriA binding, biotinylated peptide; inhibition, % at 33 µM; 0.6% of 430,000 active; in the data active = inhibition mostly above about 37%, no sharp cut-off; inactive = mostly below about 20%;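 note: plate controls were negative control peptide for no effect and reference peptide for full effect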
MazF activator = increases E. coli MazEF RNase cleavage of RNA. P0AE70. FAM/BHQ RNA-DNA oligo cleavage fluorescence, 5 h. activation, % at 20 µM. 0.32% of 350,000 active; in the data active = activation above about 50%
BoNT-A LC inh2 = BoNT A light chain protease inhibition | multiplex microsphere protease substrate cleavage, flow cytometry | inhibition, % at 10 µM | 0.17% of 360,000 active | AID 588499; note: plate controls were buffer without enzyme for full effect and enzyme alone for no effect
* hit, by the source's call; i = inactive; ? = inconclusive; · = no result given; + = active, no number. Shown are actives, neighbours in structure and some others; about 3.3% of the full set was active somewhere. Cut-off read from the data, not from the text of the source, unless noted: active = inhibition above about 30%; inconclusive = no clear call, values can overlap the other calls; inactive = below that.

SMILES	Anthrax LF inh2	BoNT-F LC inh	Bead autofluor	SSB-PriA inh	MazF activator	BoNT-A LC inh2
Cc1cc(OC2CN(S(=O)(=O)c3cnc[nH]3)C2)cc(=O)o1	·	·	·	-11.0	·	·
Cn1c(-c2ccc(Cl)cc2)nc2ccccc21	·	·	·	-11.0	·	·
CCCNC(=O)c1cc(OC)c(OC)cc1[N+](=O)[O-]	0.9	1.4	24245*	-9.9	7.2	?
O=C(c1ccno1)N(CCN1CCOCC1)c1nc2c(Cl)cccc2s1	·	·	·	1.0	·	·
COCCCNCCCCOc1c(Cl)cc(C)cc1Br	-4.3	-8.4	22891*	-10.9	3.8	?
CCCCC(=O)Nc1nc(-c2ccccn2)cs1	·	·	·	50.0*	·	·
Cc1csc(NC(=O)CSc2nsc(SCC(=O)Nc3nc(C)cs3)c2C#N)n1	-9.1	6.4	21632*	12.6	45.0	?
COC(=O)c1ccc(OC(=O)C2CC(=O)N(c3cccc(C)c3)C2)cc1 (configuration not stated)	-2.7	-3.1	16757*	-21.2	2.0	?
CC(=O)C(Sc1nc(N(C)C)nc(N(C)C)n1)C(=O)Nc1ccccc1 (configuration not stated)	-1.6	-5.2	4768	-12.6	-1.5	-0.5
CCn1ccnc1N1CCN(CC(=O)NC(C)C)CC1	·	·	·	-2.0	·	·
COC(=O)c1ccc(NC(=O)c2ccc(C)cc2)o1	-2.7	-4.9	2636	-10.8	2.1	0.2
COc1cccc(N2CCN(Cc3nc(N)nc(Nc4ccccc4OC)n3)CC2)c1	-2.7	-14.9	3621	-13.1	8.0	-0.1
Cc1ccc(C2(C(F)(F)F)NC(=O)N3CCN=C3S2)cc1 (configuration not stated)	-2.7	2.8	21208*	-4.0	6.5	?
Cc1ccc(Cl)c(OCC(=O)NCc2ccco2)c1	-0.6	-2.6	21508*	-7.9	5.6	?
COc1ccccc1N=c1scc(-c2ccc3c(c2)NC(=O)CO3)n1CC1CCCO1 (configuration not stated)	-0.6	-11.9	3192	25.4	-12.0	-0.7
CCCN1CCCc2cc(CCNS(=O)(=O)c3ccc(OC)c(F)c3)ccc21	·	·	·	66.0*	·	·
Cc1ccccc1N=Cc1ccc[nH]1	11.3	?	3663	-11.5	8.8	0.5
CCOC(=O)c1cnc(-n2nc(C)cc2C)nc1N1CCOCC1	-2.7	0.4	23062*	15.6	11.2	0.0
COc1ccccc1CCNC(=O)Cc1csc(NC(=O)c2ccc(Cl)cc2)n1	·	·	·	-8.0	·	·
COc1ccc(N2C(=O)C3C4C=CC(C4)C3C2=O)c(OC)c1 (configuration not stated)	1.1	1.4	22210*	-5.3	2.9	0.3
O=S(=O)(NCC1CCCO1)c1ccc(S(=O)(=O)N2CCCC2)cc1 (configuration not stated)	-3.0	-2.9	12172	-1.3	2.5	-0.1
CS(=O)(=O)N(CC(=O)Nc1cccc(Cl)c1Cl)c1ccccc1	4.3	-1.9	6023	-14.9	-6.4	0.3
O=C1N(CCCOc2ccccc2)c2ccc(Cl)cc2C12OCCCO2	·	·	·	-31.0	·	·
Cc1ccc(NC(=O)CC2SCCNC2=O)cc1Cl (configuration not stated)	-4.1	-3.1	23686*	-15.2	1.7	?
N#Cc1c(SCC(N)=O)nsc1SCc1ccccc1Cl	0.4	-2.6	2156	-10.4	2.8	-0.1
SMILES	Anthrax LF inh2	BoNT-F LC inh	Bead autofluor	SSB-PriA inh	MazF activator	BoNT-A LC inh2
CCN(CC)c1ccc(N/C=C(/C#N)S(=O)(=O)c2ccc(Cl)cc2)cc1	·	·	·	7.0	·	·
Cc1ccc(C)c(NC(=O)CCC(=O)NNC(=O)c2cccc([N+](=O)[O-])c2)c1	0.6	-4.3	24147*	-13.2	-2.5	?
COc1cccc2sc(N(CCCn3ccnc3)C(=O)c3ccco3)nc12	·	·	·	56.9*	·	·
Cn1ccnc1SCC(=O)c1cccc(Br)c1	0.6	-4.8	19955*	5.1	5.5	-0.1
O=C(NCCc1ccc(Cl)cc1)C1CCC(=O)N1Cc1ccccc1Cl (configuration not stated)	-5.8	0.8	22400*	-11.4	0.0	0.6
Cn1cc(C(=O)Nc2nc3c(s2)C(=O)NCCC3)nn1	·	·	·	7.0	·	·
CCC(=O)Nc1ccc(N2CCN(Cc3ccccc3F)CC2)cc1	9.1	14.1	?	4.7	5.2	1.6
COc1ccc(N2CCN(CCCNC(=O)c3cc4sccc4n3C)CC2)cc1	-10.1	-7.3	8039	33.8	0.9	-1.3
CC(C)c1nnc(NC(=O)CSc2nc3ccccc3s2)s1	-11.6	5.2	20149*	-12.2	-0.3	3.9
Cn1c(O)c(C=NNC(=O)c2ccncc2)c(=O)[nH]c1=S	·	·	·	0.3	·	·
c1ccc(-c2nc(N3CCOCC3)c3ccccc3n2)nc1	-0.2	-2.7	4565	61.7*	3.0	-1.1
CCCn1c(COc2ccccc2)nc2ccccc21	-2.3	41.6*	3009	-22.7	4.8	5.6
Cc1ccc(N2CCCS2(=O)=O)cc1NC(=O)C(=O)NCCC(C)C	·	·	·	3.0	·	·
O=C(NCc1ccco1)c1noc2c1CCCCC2	-7.9	-5.5	16534*	7.2	-0.7	-2.1
COc1nc(C#N)c(N2CCOCC2)o1	-1.9	-2.6	23391*	-1.9	5.6	-2.1
c1ccc(-c2ccnc(-c3ccccn3)n2)nc1	·	·	·	145.5*	·	·
Cc1ccc(C(=O)N2CCN(C(=O)c3ccco3)CC2)cc1NC1=NC2CS(=O)(=O)CC2S1 (configuration not stated)	·	·	·	-14.0	·	·
Cc1ccc(-c2ccc(CCC(=O)O)n2-c2cccc(O)c2)cc1	-0.7	-1.1	19713*	-0.3	-0.4	-0.1
Cc1[nH]c2ccccc2c1C=NNc1nc2ccccc2[nH]1	·	·	·	41.2*	·	·
CCCCCCCCCCSCc1ccc(O)c2ncccc12	·	·	·	57.0	·	·
Cc1oc(-c2ccc(Cl)c([N+](=O)[O-])c2)cc1-c1nnc(-c2ccco2)o1	·	·	·	-10.0	·	·
CC1=CC(=O)C=C/C1=C(\c1ccc(O)cc1C)c1ccccc1S(=O)(=O)O	·	·	·	-13.9	·	·
O=C(NCC1CCCN1c1nccs1)Nc1ccccc1Cl (configuration not stated)	·	·	·	8.0	·	·
COc1cccc(NC(=O)N2CCCCCC2)c1	1.5	-3.7	5094	-7.9	0.8	3.1
COc1ccc(NC(=S)Nc2cccc(C(C)=O)c2)cc1OC	-1.1	35.7*	4331	21.0	3.4	3.7
SMILES	Anthrax LF inh2	BoNT-F LC inh	Bead autofluor	SSB-PriA inh	MazF activator	BoNT-A LC inh2
CC(=O)NC(c1ccco1)c1cc(F)c2cccnc2c1O (configuration not stated)	3.1	-13.0	3790	72.9*	7.4	-0.9
Cc1ccc(Nc2nc(N)nc(CN3CCN(Cc4ccc5c(c4)OCO5)CC3)n2)cc1Cl	-4.4	-5.0	23185*	13.5	1.1	-1.4
CCCCCn1c(CN(C)Cc2ccccc2)nc2c1c(=O)n(C)c(=O)n2C	-4.7	-2.2	23164*	-26.7	-4.1	-1.2
CC1(C)Cc2nc3sc4c(=O)n(CC(=O)NCc5ccccc5)cnc4c3cc2CO1	-0.3	-2.9	16709*	0.0	2.0	-0.7
O=C1c2cccnc2C(Nc2ccc(S(=O)(=O)N3CCCCC3)cc2)N1Cc1ccccc1 (configuration not stated)	-6.6	-14.4	11133	-4.9	4.3	-1.3
Cc1nc2sccn2c(=O)c1NC(=O)c1ccc(S(=O)(=O)N(C)C)cc1	·	·	·	1.0	·	·

Screens deposited in PubChem BioAssay by several laboratories.
